In ChEMBL document CHEMBL1157539, “Thousands of chemical starting points for antimalarial lead identification” (Nature, 2010):

Key:
Format in all cases: functional
Plasmodium falciparum [1] = test: GSK_TCMDC: Inhibition of Plasmodium falciparum 3D7 in whole red blood cells, using parasite LDH activity as an index of growth. Test compounds present at 2uM
Plasmodium falciparum [2] = test: GSK_TCMDC: Inhibition of Plasmodium falciparum Dd2 in whole red blood cells, using parasite LDH activity as an index of growth. Test compounds present at 2uM
HepG2 = test: GSK_TCMDC: Percent inhibition of human HepG2 cell line. Test compounds present at 10uM.

Row | SMILES | Inhibition (Plasmodium falciparum [1]) [%] | Inhibition (Plasmodium falciparum [2]) [%] | Inhibition (HepG2) [%]
1 | C#CC[C@@H](NC(N)=O)C(=O)O | 97 | 0 | 1
2 | COc1cc(NC(=O)c2cc([N+](=O)[O-])ccc2NC(=O)CNC2CCCC(C)C2C)cc(OC)c1 (configuration not stated) | 97 | 80 | 21
3 | Br.CCN(CC)CCn1c(=N)n(CC(=O)c2ccc(-c3ccccc3)cc2)c2ccccc21 | 83 | 38 | 32
4 | CN(C)CCCNCc1ccc(-c2ccc(C(F)(F)F)cc2)cc1 | 96 | 35 | 30
5 | COc1cc2c(cc1OC)C(c1ccc(Br)cc1)CN(C)CC2.Cl (configuration not stated) | 86 | 0 | 8
6 | CC(C)(C)C(=O)Oc1ccc(CC2NCCc3cc(OC(=O)C(C)(C)C)c(OC(=O)C(C)(C)C)cc32)cc1OC(=O)C(C)(C)C (configuration not stated) | 97 | 96 | 3
7 | Cc1cc(OCc2ccccc2)c(OCc2ccccc2)cc1C(O)CN(C)Cc1ccccc1.Cl (configuration not stated) | 96 | 87 | 14
8 | O=C(Nc1nc2cc(S(=O)(=O)NCc3ccc(Cl)c(Cl)c3)ccc2n1CCCN1CCCC1)c1ccc(Cl)cc1.O=C(O)C(F)(F)F | 89 | 16 | 57
9 | O=C(Nc1ccc(-c2cccc(-c3nc4ccccc4[nH]3)c2)cc1)Nc1ccsc1 | 100 | 90 | 56
10 | O=C(CCc1c[nH]cn1)Nc1cccc(-c2ccc(-c3nc4cc(F)ccc4[nH]3)cc2)c1 | 100 | 79 | 18
11 | O=C(Nc1cc(F)cc(F)c1)N1CCOC(CCN2CCC(c3ccccc3)CC2)(c2ccc(Cl)c(Cl)c2)C1 (configuration not stated) | 91 | 69 | 31
12 | Cc1cccc2nc(-c3cccc(-c4cccc(NC(=O)c5ccc(=O)[nH]n5)c4)c3)[nH]c12 | 100 | 32 | 10
13 | Cc1nn(C)c(C)c1CN(Cc1nc(-c2cccc(Oc3ccccc3)c2)oc1C)C1CC1 | 100 | 98 | 7
14 | O=C(C=Cc1ccc(Cl)c(Cl)c1)NCCCCCN1CCCC(CCCNS(=O)(=O)c2cccc3cccnc23)C1 (configuration not stated) | 96 | 16 | 37
15 | O=C(/C=C/c1ccc(Cl)c(Cl)c1)NCCCCCN1CCCC(C(=O)Nc2cccc(Cl)c2)C1 (configuration not stated) | 99 | 2 | 41
16 | O=C(Nc1ccc(C(=O)N2CCN(CCN3CCN(c4cccc(C(F)(F)F)c4)CC3)CC2)cc1)c1cc(Cl)cc(Cl)c1 | 100 | 19 | 23
17 | Cl.O=C(CCCC(=O)Nc1ccc(C2=NCCN2)cc1)Nc1ccc(C2=NCCN2)cc1 | 91 | 81 | 3
18 | Cc1cccc2nc(-c3ccc(-c4cccc(NC(=O)c5cccc(C(N)=O)c5)c4)cc3)[nH]c12 | 84 | 87 | 14
19 | COc1cc2c(cc1NS(=O)(=O)c1ccc(OCc3ccc(Br)cc3)cc1)CCN(C1CCC1)CC2.Cl | 94 | 30 | 36
20 | c1ccc(COc2ccc(COc3ccc(Cn4ccnc4)cc3)cc2)cc1 | 86 | 45 | 9

Row | SMILES | Inhibition (Plasmodium falciparum [1]) [%] | Inhibition (Plasmodium falciparum [2]) [%] | Inhibition (HepG2) [%]
21 | COc1ccccc1CC1CCCN(C2CCC(NC(=O)c3cc4ccccc4[nH]3)CC2)C1 (configuration not stated) | 98 | 21 | 23
22 | O=C(NCCc1ccccc1)N(Cc1ccccc1-c1cccc(CNCCc2ccccc2)c1)C1CCN(Cc2ccccc2)CC1.O=C(O)C(F)(F)F | 100 | 88 | 100
23 | O=C(Nc1ccc(C(F)(F)F)cc1)NC1CCN(c2ccnc3cc(Cl)ccc23)CC1.O=C(O)C(F)(F)F | 100 | 74 | 22
24 | O=C(Nc1cccc(-c2nn3ncccc3c2-c2ccnc(Nc3ccc(N4CCOCC4)cc3)n2)c1)c1c(F)cccc1F | 100 | 75 | 75
25 | CCCCN(CCCC)CCNC(=O)c1cc(OC(F)(F)F)ccc1O | 93 | 90 | 8
26 | Cl.O=C(/C=C/c1ccccc1F)NC1CCC(CCN2CCc3ccc(-c4cccnc4)cc3CC2)CC1 (configuration not stated) | 92 | 5 | 34
27 | COc1c(C)[nH]c(C)c(-c2ccc(Oc3cccc(C(F)(F)F)c3)cc2)c1=O | 98 | 96 | 40
28 | CN(C)c1ccc(Br)c(Br)c1 | 86 | 0 | 17
29 | O=C(Nc1ccc(-c2cccc(-c3nc4cc(C(F)(F)F)ccc4[nH]3)c2)cc1)c1ccoc1 | 96 | 13 | 52
30 | CCCCOc1cc(OC)c2ccccc2c1CCNCCCCNCCc1c(OCCCC)cc(OC)c2ccccc12.CS(=O)(=O)O | 82 | 82 | 100
31 | CC(C)c1sc(N2CCN(C)CC2)nc1C(=O)Nc1ccc(F)cc1C(F)(F)F.O=C(O)C(F)(F)F | 100 | 99 | 3
32 | O=C(NCCc1ccccc1F)c1cc(Br)cc(N2CCN(c3ccncc3)CC2)c1.O=C(O)C(F)(F)F | 97 | 67 | 29
33 | Cc1cccc2nc(-c3cccc(-c4ccc(NC(=O)NCc5cccc(F)c5)cc4)c3)[nH]c12 | 100 | 83 | 40
34 | O=C(Nc1ccc(Cl)cc1)OCCn1nnnc1C(c1ccc(Cl)cc1)N1CCOCC1 (configuration not stated) | 90 | 79 | 1
35 | CC(C)C[C@@H]1C(=O)N[C@H](C2Cc3ccccc3C2)C(=O)N1[C@@H](C(=O)O)c1ccc(F)cc1F | 98 | 0 | 10
36 | C[C@H]1CN(Cc2cccc(-c3cc(CNC(=O)c4cccc(CC5CCN(C)CC5)c4)ccc3F)c2)CCN1C | 100 | 99 | 42
37 | CN(c1ccc(NC(=O)Nc2cc(C(C)(C)C)on2)cc1)c1ccnc(NCCOC(=O)Nc2cc(C(C)(C)C)on2)n1.O=C(O)C(F)(F)F | 100 | 54 | 59
38 | Cc1cc(Cl)c(S(=O)(=O)NC2CCCC2)cc1OCC(=O)NC1CCCCC1 | 97 | 91 | 19
39 | O=C(Nc1ccc(F)cc1)c1ccc(C(=O)NC2CCN(CC3CCCCC3)CC2)cc1.O=C(O)C(F)(F)F | 99 | 0 | 34
40 | O=C(O)C(F)(F)F.O=C(O)Cc1ccc(-c2c[nH]c3ncc(-c4cccc5ncccc45)cc23)cc1 | 95 | 0 | 7

Row | SMILES | Inhibition (Plasmodium falciparum [1]) [%] | Inhibition (Plasmodium falciparum [2]) [%] | Inhibition (HepG2) [%]
41 | C=C[C@H]1CN(CCCCCCC)CC[C@H]1C[C@@H](Cc1ccnc2ccc(OC)cc12)OC(=O)[C@](OC)(c1ccccc1)C(F)(F)F | 96 | 96 | 12
42 | CN(C)CCN(C)Cc1cccc(-c2ccc3c(Nc4cc(O)c(Cl)cc4F)ccnc3c2)c1 | 100 | 70 | 14
43 | COc1ccc(NC(=O)c2ccc(C=Cc3ccc(C(F)(F)F)cc3)cc2)cc1N1CCN(C)CC1 | 99 | 47 | 46
44 | CCOc1cccc(C(=O)Nc2ccc(-c3nc4ccccc4[nH]3)cc2)c1 | 96 | 30 | 40
45 | COc1cccc(-c2csc(C(=O)NCC3CCN(Cc4ccc(C(C)C)cc4)C3)c2)c1.O=C(O)C(F)(F)F (configuration not stated) | 86 | 9 | 35
46 | Br.CC(C)Oc1ccc(CCCON2C(=N)N=C(N)NC2(C)C)cc1 | 96 | 94 | 66
47 | COc1ccc(CCNCCCCCCNCCc2ccc(Cl)cc2)c(Cl)c1OC.Cl | 100 | 4 | 88
48 | Cl.O=C(C=Cc1ccc(F)cc1)NC1CCC(CCN2CCc3ccc(-c4cnccn4)cc3CC2)CC1 (configuration not stated) | 99 | 65 | 32
49 | FC(F)(F)c1ccc2[nH]c(-c3ccc(-c4ccc(CN5CCN(c6ccncc6)CC5)cc4)s3)nc2c1.O=C(O)C(F)(F)F | 100 | 50 | 97
50 | Cl.N=C(N)Nc1nc(-c2ccc(NC(=N)N3CCC[C@H]3CN3CCCC3)cc2)cs1 | 82 | 66 | 6
51 | O=C(Nc1ccc(-c2csc(-c3nc4ccccc4[nH]3)c2)cc1)Nc1ccsc1 | 100 | 17 | 50
52 | O=C(O)C(=O)O.Oc1c(CN2CCC(Cc3ccccc3)CC2)cc(Cl)c2cccnc12 | 96 | 94 | 49
53 | Cc1ccc(CNc2cc(C(F)(F)F)nc(-c3ccc(S(C)(=O)=O)cc3)n2)cc1 | 89 | 72 | 2
54 | Nc1cccc(CNCc2cccc(-c3ccc(-c4nc5ccccc5[nH]4)s3)c2)c1.O=C(O)C(F)(F)F | 100 | 90 | 8
55 | CCN1CCCC1CN(Cc1ccc(-c2ccc(C(F)(F)F)cc2)cc1)C(=O)Cn1c(CCc2cccc(F)c2F)nc(=O)c2ccccc21.O=C(O)C(O)C(O)C(=O)O (configuration not stated) | 94 | 51 | 40
56 | CCN(CC)CCN(Cc1ccc(-c2ccc(C(F)(F)F)cc2)cc1)C(=O)Cn1c(CCc2cccc(F)c2F)nc(=O)c2ccccc21.O=C(O)C(O)C(O)C(=O)O | 97 | 60 | 49
57 | CCC(C)OC(=O)C1=C(C)NC2=C(C(=O)CC(c3ccc(OC)c(OC)c3)C2)C1c1cccc(O)c1 (configuration not stated) | 100 | 98 | 0
58 | Cc1ccc(NC(=O)c2ccc3nccnc3c2)cc1OC1CCN(Cc2ccc(F)cc2)CC1.O=C(O)C(F)(F)F | 87 | 24 | 16
59 | Cc1cccc(CN2CCC(Oc3ccc(NC(=O)c4cccs4)cc3Cl)CC2)n1.O=C(O)C(F)(F)F | 86 | 88 | 27
